Assay results: PubChem BioAssay (EPA / NIEHS)
The source made the active and inactive calls. The calls were made as follows: active = hit-call score of the fitted dose curve at least 0.9, where 1 is the maximum; inactive = score below 0.9.

Tests used:
[1] = ATG_E_Box_CIS: Attagene CIS-FACTORIAL HepG2 Assay for human Enhancer Box (E-box) (AID 2282936); details: HepG2 E-box cis-reporter transcription, actives raise or lower the signal
Procedure, shortened: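 Cells: HepG2 (human liver), transient MRTU transfection. Exposure 24 h. RNA → oligo(dT) RT → PCR → 6-FAM label → HpaI → CE. Activity fitted both directions relative to DMSO.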

[2] = ATG_M_61_CIS: Attagene CIS-FACTORIAL HepG2 Assay for M61 Transcription Factor (Internal Marker) (AID 2282937); details: HepG2 Attagene CIS-FACTORIAL M61 internal marker reporter; actives raise or lower the signal
Procedure, shortened: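 HepG2 cells transiently transfected with multiplexed cis-promoter reporter units reporting endogenous transcription factor activity, measured 24 h after dosing. Reporter mRNA quantified by RT-PCR and capillary electrophoresis; bidirectional fit against DMSO baseline.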

[3] = ATG_EGR_CIS: Attagene CIS-FACTORIAL HepG2 Assay for human Early Growth Response 1 (EGR1) (AID 2282938); details: HepG2 Attagene CIS-FACTORIAL EGR reporter mRNA; actives raise or lower the signal
Procedure, shortened: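 HepG2 cells transiently transfected with cis-element-driven multiplexed reporter units, dosed for 24 h. EGR1-element reporter mRNA quantified by RT-PCR, 6-FAM labelling, HpaI digestion and capillary electrophoresis; bidirectional fit versus DMSO.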

[4] = ATG_M_19_CIS: Attagene CIS-FACTORIAL HepG2 Assay for M19 Transcription Factor (Internal Marker) (AID 2282939); details: HepG2 Attagene CIS-FACTORIAL M19 internal marker reporter; actives raise or lower the signal
Procedure, shortened: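 Internal marker readout, fitted in both directions against DMSO, from HepG2 cells carrying transfected cis-element reporter constructs; RT-PCR and capillary electrophoresis of reporter mRNA after 24 h exposure.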

[5] = ATG_ERE_CIS: Attagene CIS-FACTORIAL HepG2 Assay for Estrogen Response Element (ERE) (AID 2282940); details: HepG2 ERE cis-reporter, Attagene RNA transcript; actives raise or lower the signal
Procedure, shortened: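 After 24 h compound treatment, RNA from transfected HepG2 cells was reverse-transcribed, reporter cDNA PCR-amplified, FAM-labelled, HpaI-cut and resolved by capillary electrophoresis. ERE-driven cis reporter transcripts reflect endogenous factors; gain or loss scored against DMSO.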

[6] = ATG_Ets_CIS: Attagene CIS-FACTORIAL HepG2 Assay for human Erythroblast Transformation Specific (ETS) (AID 2282941); details: HepG2 ETS cis-reporter transcription, actives raise or lower the signal
Procedure, shortened: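 After transient cis-reporter transfection, HepG2 cells receive test chemical for 24 h. Reporter mRNA levels, measured by RT-PCR and capillary electrophoresis fluorescence, are analysed bidirectionally relative to the DMSO baseline.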

[7] = target: Hepatocyte nuclear factor 3-beta (Homo sapiens) (UniProt Q9Y261); assay: ATG_FoxA2_CIS: Attagene CIS-FACTORIAL HepG2 Assay for human Forkhead box A2 (FOXA2) (AID 2282942); details: HepG2 cis-reporter transcription factor activity, 24 h; actives raise or lower the signal
Chain of Hepatocyte nuclear factor 3-beta (Homo sapiens) (Q9Y261 whole entry, looked up): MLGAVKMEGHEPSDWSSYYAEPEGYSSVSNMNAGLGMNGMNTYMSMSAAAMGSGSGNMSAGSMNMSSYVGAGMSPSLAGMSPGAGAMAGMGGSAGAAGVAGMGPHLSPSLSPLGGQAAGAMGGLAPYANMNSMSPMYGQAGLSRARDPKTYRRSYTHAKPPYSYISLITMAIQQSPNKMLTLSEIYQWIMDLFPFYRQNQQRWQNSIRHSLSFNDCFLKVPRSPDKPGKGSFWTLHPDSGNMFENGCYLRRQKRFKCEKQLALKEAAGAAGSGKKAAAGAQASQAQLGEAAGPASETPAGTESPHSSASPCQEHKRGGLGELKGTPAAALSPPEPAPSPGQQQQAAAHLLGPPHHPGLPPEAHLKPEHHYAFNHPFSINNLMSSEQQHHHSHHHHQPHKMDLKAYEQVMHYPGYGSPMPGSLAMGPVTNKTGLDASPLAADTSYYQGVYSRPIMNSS
Procedure, shortened: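 HepG2 transiently transfected with a multiplexed cis-promoter reporter library read endogenous FOXA2 activity. After 24 h compound exposure, reporter mRNA was quantified by RT-PCR, HpaI digestion and capillary electrophoresis. Bidirectional fit against DMSO.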

[8] = ATG_FoxO_CIS: Attagene CIS-FACTORIAL HepG2 Assay for human Forkhead box O (FoxO) (AID 2282943); details: HepG2 Attagene cis-reporter, FoxO element, mRNA; actives raise or lower the signal
Procedure, shortened: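 HepG2, transient MRTU transfection (cis element, endogenous TFs). Dose 24 h. TriZol RNA → oligo(dT) RT → PCR → 6-FAM primer extension → HpaI cut → CE. Gain/loss vs DMSO.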

[9] = ATG_GATA_CIS: Attagene CIS-FACTORIAL HepG2 Assay for human GATA Binding Protein (AID 2282944); details: HepG2 GATA cis-element reporter, Attagene multiplex mRNA; actives raise or lower the signal
Procedure, shortened: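 Reporter transcripts from a GATA cis-regulated unit, among multiplexed reporters in transfected HepG2 cells, were measured by RT-PCR with capillary electrophoresis after 24 h dosing. Induction or loss scored relative to DMSO.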

[10] = ATG_GLI_CIS: Attagene CIS-FACTORIAL HepG2 Assay for human Zinc Finger Protein GLI1 (AID 2282945); details: HepG2, Attagene cis-factorial reporter mRNA, GLI element; actives raise or lower the signal
Procedure, shortened: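 Bidirectional curve fits relative to DMSO, using reporter mRNA levels from RT-PCR plus capillary electrophoresis. Cells were HepG2 transiently carrying cis-regulated reporter constructs, harvested 24 h after dosing.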

Measured: AC50

OCC(CO)n1cnc(-c2ccc(F)cc2)c1-c1ccnc(Oc2ccccc2)n1
inactive: [1] | [2] | [3] | [4] | [5] | [6] | [7] | [8] | [9] | [10]

CC(COCC(C)OC(=O)c1ccccc1)OC(=O)c1ccccc1 (stereo not drawn)
inactive: [1] | [2] | [3] | [4] | [6] | [7] | [8] | [9] | [10]

O=C(NS(=O)(=O)/C=C/c1cccs1)c1ccc(F)cc1Br
inactive: [1] | [2] | [3] | [5] | [6] | [7] | [8] | [9] | [10]

Nc1nc(=S)c2[nH]cnc2[nH]1
inactive: [1] | [2] | [3] | [7] | [8] | [9] | [10]
active: [5] 98.1 µM

CCCCCCCCCC[N+](C)(C)[O-]
inactive: [1] | [2] | [3] | [5] | [6] | [7] | [8] | [9] | [10]

COc1ccc(OC(F)(F)F)cc1CN[C@H]1CCCN[C@H]1c1ccccc1
active: [1] 11 µM
inactive: [2] | [4] | [5] | [6] | [7] | [8] | [9] | [10]

CS(=O)(=O)c1ccc([C@@H](C[C@H]2CCC(=O)C2)C(=O)Nc2cnccn2)cc1Cl
inactive: [1] | [2] | [3] | [7] | [8] | [9] | [10]
active: [5] 45.5 µM

COC(=O)CCCC(=O)OC
inactive: [1] | [2] | [3] | [7] | [8] | [9] | [10]

Cc1cc(SC2=C(O)C[C@@](CCc3ccc(N)cc3)(C(C)C)OC2=O)c(C(C)(C)C)cc1CO
inactive: [1] | [2] | [3] | [7] | [8] | [9] | [10]

CCCCC(CC)COP(=O)(OCC(CC)CCCC)OCC(CC)CCCC (stereo not drawn)
inactive: [1] | [2] | [3] | [6] | [7] | [8] | [9] | [10]

Cc1c(C)c2c(c(C)c1O)CCC(C)(COc1ccc(CC3SC(=O)NC3=O)cc1)O2 (stereo not drawn)
inactive: [1] | [2] | [4] | [6] | [7] | [8] | [9] | [10]
active: [5] 0.221 µM

CSc1ccc(Oc2ccc(S(N)(=O)=O)cc2CN(C)C)cc1C
inactive: [1] | [2] | [3] | [5] | [7] | [8] | [9] | [10]

O=C1OC(c2ccc(O)cc2)(c2ccc(O)cc2)c2ccccc21
inactive: [2] | [6] | [8] | [9]
active: [1] 176 µM | [3] 20.8 µM | [7] 177 µM | [10] 159 µM

CC(C)(C)c1ccccc1
inactive: [1] | [2] | [3] | [7] | [8] | [9] | [10]

COC(=O)[C@H]1[C@H]2C[C@@H]3c4[nH]c5cc(OC)ccc5c4CCN3C[C@H]2C[C@@H](OC(=O)c2cc(OC)c(OC)c(OC)c2)[C@@H]1OC
inactive: [2] | [7] | [8] | [9] | [10]
active: [1] 51.6 µM | [3] 8.83 µM

CN(C)CCCN(C)CCCN(C)C
inactive: [1] | [2] | [4] | [5] | [6] | [7] | [8] | [9] | [10]

CC(C)c1cccc(C(C)C)c1NC(=O)NS(=O)(=O)c1cc(C(C)(C)O)co1
inactive: [1] | [2] | [3] | [7] | [8] | [9] | [10]

Oc1ccccc1O
inactive: [1] | [2] | [3] | [6] | [7] | [8] | [9] | [10]

O=[Si]=O
inactive: [1] | [2] | [3] | [5] | [7] | [8] | [9] | [10]

CCCCCCCCCCCCCCOS(=O)(=O)O
inactive: [1] | [2] | [4] | [5] | [7] | [8] | [9] | [10]

O=C1c2c(O)cccc2Cc2cccc(O)c21
inactive: [1] | [2] | [3] | [6] | [7] | [8] | [9] | [10]

O=C1CCCCC1
inactive: [1] | [2] | [3] | [5] | [7] | [8] | [9] | [10]

CC(C)COC(=O)CCCCC(=O)OCC(C)C
inactive: [1] | [2] | [3] | [7] | [8] | [9] | [10]

NC(=Nc1ccccc1)Nc1ccccc1
inactive: [1] | [2] | [4] | [5] | [6] | [7] | [8] | [9] | [10]

CC(=O)S[C@H](C(=O)N[C@H]1Cc2ccccc2[C@H]2CCC[C@@H](C(=O)O)N2C1=O)C(C)C
inactive: [1] | [2] | [3] | [7] | [8] | [9] | [10]

CC(C)NCC(O)c1ccc(O)c(O)c1 (stereo not drawn)
inactive: [1] | [2] | [3] | [7] | [8] | [9] | [10]

CC(C)(O)c1ccc(CNC(=O)c2cccnc2Oc2ccc(F)cc2)cc1
inactive: [1] | [2] | [3] | [6] | [7] | [8] | [9] | [10]

CC1=C(C)S(=O)(=O)CCS1(=O)=O
active: [1] 100 µM
inactive: [2] | [4] | [5] | [6] | [7] | [8] | [9] | [10]

O=C(N[C@@H](c1ccccc1)[C@@H]1CCCCN1)c1cccc(C(F)(F)F)c1Cl
active: [6] 33 µM | [10] 55.9 µM
inactive: [1] | [2] | [4] | [5] | [7] | [8] | [9]

CCCCCCCCCCCCCCCCO
inactive: [1] | [2] | [4] | [5] | [6] | [7] | [8] | [9] | [10]

CN(C)C(=O)NC1(c2ccccc2)CCN(CCC[C@]2(c3ccc(Cl)c(Cl)c3)CCCN(C(=O)c3ccccc3)C2)CC1
active: [1] 4.17 µM
inactive: [2] | [4] | [5] | [6] | [7] | [8] | [9] | [10]
